PubChem BioAssay (Tox21)
Where “and” joins values, the source holds several entries; their conditions need not be identical. Equal values may be shown once. Inconclusive results are not listed. A call without a number means that no potency is given here. The source holds several records for some structures; these can differ, active in one and inactive in another. Calls of active or inactive are those of the source. Unless noted, calls come from the whole dose curve; as a rule, active = well fitted curve in the direction sought with a large enough effect in the repeat runs; inconclusive = weak or mixed curves; inactive = no such curve, though single readings can be large; an effect the other way counts as inactive or inconclusive.

How the values were obtained:
[1] = qHTS assay to identify small molecule agonists of the vitamin D receptor (VDR) signaling pathway - cell viability counter screen (AID 743224); note: nearly all actives have a fitted effect of over 50% in size; note: potency is the fitted concentration of half-maximal effect
Procedure, shortened: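 VDR-bla cells, 4 h after plating, exposed to compounds for 16 h at 37C; viability then read in the same wells as CellTiter-Glo luminescence after 30 min at room temperature, following the bla FRET read.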

[2] = qHTS assay to identify small molecule antagonists of the vitamin D receptor (VDR) signaling pathway - cell viability counter screen (AID 743225); note: nearly all actives have a fitted effect of over 50% in size; note: potency is the fitted concentration of half-maximal effect
Procedure, shortened: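 Viability counter screen run in the same wells as the beta-lactamase reporter assay: HEK 293T VDR-UAS-bla cells, 16 h compound exposure at 37C with 3 nM (final) 1-alpha,25-dihydroxyvitamin D3. CellTiter-Glo luminescence, 30 min, room temperature.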

[3] = qHTS assay to identify small molecule agonists of the NFkB signaling pathway - cell viability counter screen (AID 1159515; calls by dose curve; note: nearly all actives have a fitted effect of over 55% in size; note: potency is the fitted concentration of half-maximal effect)
Procedure, shortened: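 NFkB-bla ME-180 cells, 2,000/well, plated overnight at 37 C; compound added for 5 hr at 37 C. Viability read in the same wells as the bla reporter, by CellTiter-Glo luminescence after 30 min at room temperature.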

[4] = qHTS assay to identify small molecule agonists of the endoplasmic reticulum stress response signaling pathway - cell viability counter screen (AID 1159517; calls by dose curve; note: nearly all actives have a fitted effect of over 50% in size; note: potency is the fitted concentration of half-maximal effect)
Procedure, shortened: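 Cells, HeLa ESRE-bla; density, 1,500/well; dosing, 5 hr at 37 C, 5% CO2; readout, CellTiter-Glo luminescence after 30 min RT.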

[5] = qHTS assay to identify small molecule antagonists of the retinoid-related orphan receptor gamma (ROR-gamma) signaling pathway - cell viability counter screen (AID 1159520); note: nearly all actives have a fitted effect of over 50% in size; note: potency is the fitted concentration of half-maximal effect
Procedure, shortened: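 Cytotoxicity was read from cellular ATP (CellTiter-Glo luminescence) after 16 hr at 37 C with 1 uM doxycycline induction. The inducer was added 2 hr after compound transfer to Tet-on ROR gamma CHO cells.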

[6] = molecular target: Nuclear receptor ROR-gamma (Homo sapiens) (UniProt P51449); experiment: qHTS assay to identify small molecule antagonists of the retinoid-related orphan receptor gamma (ROR-gamma) signaling pathway (AID 1159521; note: nearly all actives have a fitted effect of over 50% in size; note: potency is the fitted concentration of half-maximal effect)
Procedure, shortened: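 Luminescence readout (ONE-Glo, 30 min RT) after 16 h doxycycline induction; loss of signal scored as antagonism. CHO cells with TET-inducible RORγ and RORE-LUC reporter; compounds added 2 h before 1 uM final doxycycline.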

[7] = qHTS assay to identify small molecule agonists of the AP-1 signaling pathway - cell viability counter screen (AID 1159525; calls by dose curve; note: nearly all actives have a fitted effect of over 55% in size; note: potency is the fitted concentration of half-maximal effect)
Procedure, shortened: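 Luminescent ATP readout (Cell Titer Glo, 30 min RT), normalised to DMSO and tetra n-octyl ammonium bromide controls. Cells were ME-180 AP-1-bla in 0.5% dialyzed FBS Opti-MEM, with a 5 h, 37 °C compound exposure.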

[8] = qHTS assay to identify small molecule agonists of the AP-1 signaling pathway (AID 1159526; calls by dose curve)
[9] = qHTS assay to identify small molecule agonists of the RXR signaling pathway - cell viability counter screen (AID 1159529); note: nearly all actives have a fitted effect of over 50% in size; note: potency is the fitted concentration of half-maximal effect
Procedure, shortened: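 Luminescence from CellTiter-Glo (30 min, RT) measured viability in the same wells as the beta-lactamase reporter readout. Cells: GeneBLAzer RXR-alpha HEK 293T, 2% charcoal-stripped FBS. Compound exposure 16 hr, 37 C.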

[10] = qHTS assay to identify small molecule antagonists of the retinoid acid receptor (RAR) signaling pathway - cell viability counter screen (AID 1159551); note: nearly all actives have a fitted effect of over 35% in size; note: potency is the fitted concentration of half-maximal effect
Procedure, shortened: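 C3RL4 RARE-luciferase cells, 1,000/well, incubated overnight, then dosed with compound plus 1 uM retinol (final). After 6 hr at 37 C, viability read by CellTiter-Glo ATP luminescence following 30 min at room temperature.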

[11] = qHTS assay to identify small molecule antagonists of the retinoic acid receptor (RAR) signaling pathway (AID 1159552; note: nearly all actives have a fitted effect of over 50% in size; note: potency is the fitted concentration of half-maximal effect)
Procedure, shortened: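 Luminescence from a RARE luciferase reporter in C3RL4 cells served as read-out. Cells received compounds together with 1 uM final retinol and incubated 6 hr at 37 C before detection reagent was added for 30 min at room temperature.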

[12] = qHTS assay to identify small molecule agonists of the retinoic acid receptor (RAR) signaling pathway (AID 1159553); details: C3RL4 RARE luciferase reporter, agonist, 6 h; activation: at 73.3 µM (top of the series) unless noted
Procedure, shortened: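 C3RL4 RARE-luciferase cells were seeded at 1,000/well and grown overnight at 37 C, then exposed to compounds for 6 hr at 37 C, 5% CO2. Luciferase reagent was added and luminescence was read after 30 min at room temperature.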

[13] = qHTS assay to identify small molecule antagonists of the estrogen related receptor (ERR) signaling pathway - cell viability counter screen (AID 1224818)
Procedure, shortened: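 ERR cells, 2,000 per well, compound added after 6 h and incubated 17.5 h at 37 C. Viability read by CellTiter-Fluor fluorescence after a further 30 min at 37 C.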

[14] = qHTS assay to identify small molecule antagonists of the estrogen related receptor (ERR) signaling pathway (AID 1224819)
Procedure, shortened: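 ERR reporter cell line (NTP) plated at 2,000 cells/well, settled 6 h at 37C/5% CO2, then exposed to LOPAC compounds for 18 h at 37C. One-Glo luciferase luminescence read after 30 min at room temperature.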

[15] = qHTS assay to identify small molecule agonists of the estrogen related receptor (ERR) signaling pathway (AID 1224820)
Procedure, shortened: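 ERR reporter cells (NTP line) plated 2,000/well, incubated 6 h at 37 C/5% CO2, then pinned with compounds in DMSO and held 18 h at 37 C. One-Glo added; luminescence read after 30 min at room temperature.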

[16] = system: estrogen-related receptor alpha (ERRalpha) with PGC-1alpha coactivator, human; experiment: qHTS assay to identify small molecule antagonists of the estrogen related receptor signaling pathway with the pleiotropic PPARgamma coactivator (PGC) (AID 1224821; calls by dose curve)
Procedure, shortened: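 Cells engineered for PGC/ERR signalling (line from NTP) were plated 6 h at 37 C/5% CO2, then exposed to DMSO-dissolved compound for 18 h at 37 C. Luciferase activity was read by One-Glo luminescence after 30 min at room temperature.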

[17] = qHTS assay to identify small molecule antagonists of the estrogen related receptor signaling pathway with the pleiotropic PPARgamma coactivator (PGC) cell viability counter screen (AID 1224822; note: potency is the fitted concentration of half-maximal effect)
Procedure, shortened: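 PGC/ERR cells rested 6 h, then compound-treated 17.5 h at 37 C. CellTiter-Fluor added for 30 min at 37 C, viability measured by fluorescence intensity.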

[18] = qHTS assay to identify small molecule agonists of the estrogen related receptor signaling pathway with the pleiotropic PPARgamma coactivator (PGC) (AID 1224823)
Procedure, shortened: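 PGC/ERR reporter cells were seeded, rested 6 h at 37 C/5% CO2, then exposed to compounds in DMSO by pin transfer for 18 h at 37 C. Luciferase activity was read as luminescence after One-Glo reagent and 30 min at room temperature.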

[19] = molecular target: Retinoic acid receptor RXR-alpha (Homo sapiens) (UniProt P19793); experiment: qHTS assay to identify small molecule agonists of the RXR signaling pathway (AID 1159527; calls by dose curve; note: nearly all actives have a fitted effect of over 35% in size)
Procedure, shortened: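 Agonist mode; 9-cis retinoic acid positive control. HEK 293T UAS-bla reporter cells, 2% charcoal-stripped FBS, 16 hr compound exposure at 37 C/5% CO2. LiveBLAzer B/G FRET substrate 2 hr RT; ex 405, em 460/530 nm.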

Sequence of Retinoic acid receptor RXR-alpha (Homo sapiens) (P19793 whole entry, looked up): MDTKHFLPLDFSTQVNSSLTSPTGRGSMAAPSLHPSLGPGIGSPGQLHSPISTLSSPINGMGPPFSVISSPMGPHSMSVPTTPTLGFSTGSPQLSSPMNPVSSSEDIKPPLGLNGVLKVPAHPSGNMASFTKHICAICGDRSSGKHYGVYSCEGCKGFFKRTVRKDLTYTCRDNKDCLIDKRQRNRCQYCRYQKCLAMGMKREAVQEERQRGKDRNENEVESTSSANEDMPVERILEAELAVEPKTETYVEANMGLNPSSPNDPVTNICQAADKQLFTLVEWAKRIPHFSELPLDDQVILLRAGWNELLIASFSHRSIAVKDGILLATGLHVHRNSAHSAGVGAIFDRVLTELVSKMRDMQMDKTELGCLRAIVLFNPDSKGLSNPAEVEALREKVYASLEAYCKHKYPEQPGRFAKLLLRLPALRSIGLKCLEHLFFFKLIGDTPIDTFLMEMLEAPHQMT

SMILES	Potency [1]	Potency [2]	Potency [3]	Potency [4]	Potency [5]	Potency [6]	Potency [7]	Potency [8]	Potency [9]	Potency [10]	Potency [11]	Potency [12]	outcome [13]	Potency [14]	outcome [15]	Potency [16]	Potency [17]	outcome [18]	Potency [19]
Cc1cc(C)c(/C=C2\C(=O)Nc3ccccc32)[nH]1	inactive	inactive	inactive	inactive	inactive	inactive	inactive	inactive	inactive	inactive	inactive	inactive	inactive	inactive	inactive	inactive	inactive	inactive	–
Cc1cc(-n2nc3ccc(Cl)cc3n2)c(O)c(C(C)(C)C)c1	inactive	inactive	inactive	inactive	inactive	inactive	inactive	inactive	inactive	inactive	inactive	inactive	–	–	–	–	–	–	inactive
C#Cc1ccc(-c2ccccc2F)cc1	inactive	inactive	inactive	inactive	inactive	–	inactive	inactive	inactive	inactive	inactive	inactive	–	–	–	–	–	–	inactive
COc1cccc2c1C(=O)c1c(O)c3c(c(O)c1C2=O)C[C@@](O)(C(C)=O)C[C@@H]3O[C@H]1C[C@H](N)[C@H](O)[C@H](C)O1	34.9 µM (active)	inactive	inactive	952 nM (active)	13.8 µM (active) and 15 µM (active)	30.8 µM (active) and inactive	inactive	–	–	inactive	–	–	–	–	–	–	–	–	–
Fc1ccc(C(c2ccc(F)cc2)N2CCNCC2)cc1	26.6 µM (active)	16.9 µM (active)	inactive	inactive	inactive	–	inactive	inactive	–	inactive	–	–	–	–	–	–	–	–	inactive
Cc1cccc(C(=O)O)c1O	inactive	inactive	inactive	inactive	inactive	–	inactive	inactive	inactive	inactive	inactive	inactive	–	–	–	–	–	–	inactive
CCC(C)(CCC(C)C)C(=O)[O][Sn]([CH3])([CH3])[O]C(=O)C(C)(CC)CCC(C)C (centres undefined)	inactive	inactive	inactive	inactive	inactive	27.3 µM (active)	inactive	inactive	inactive	inactive	–	–	–	–	–	–	–	–	–
CCN(CCN)c1cccc(C)c1	inactive	inactive	inactive	inactive	inactive	inactive	inactive	inactive	inactive	inactive	inactive	inactive	–	–	–	–	–	–	–
CCCCC/C=C\C/C=C\CCCCCCCC(=O)O	inactive	inactive	inactive	inactive	inactive	inactive	inactive	inactive	–	inactive	–	inactive	–	–	–	–	–	–	–
O=C1OC2(c3ccc(O)cc3Oc3cc(O)ccc32)c2ccc(N=C=S)cc21	inactive	inactive	inactive	inactive	inactive	inactive	inactive	inactive	inactive	inactive	inactive	inactive	–	–	–	–	–	–	–
CC(C(=O)O)c1ccc2c(c1)[nH]c1ccc(Cl)cc12 (centres undefined)	inactive	inactive	inactive	inactive	inactive	inactive	inactive	inactive	inactive	inactive	inactive	inactive	–	–	–	–	–	–	–
OC1CCC(C2CCCCC2)CC1 (centres undefined)	inactive	inactive	inactive	inactive	inactive	–	inactive	inactive	–	inactive	inactive	inactive	–	–	–	–	–	–	inactive
CC(C)(c1cc(Br)c(OCC(Br)CBr)c(Br)c1)c1cc(Br)c(OCC(Br)CBr)c(Br)c1 (centres undefined)	inactive	inactive	inactive	inactive	inactive	–	inactive	inactive	inactive	inactive	inactive	inactive	–	–	–	–	–	–	inactive
O=C1NC(=O)[C@@H]2CC=CC[C@H]12	inactive	–	inactive	inactive	inactive	54.5 µM (active)	inactive	inactive	–	inactive	inactive	inactive	–	–	–	–	–	–	–
CC(C)(C)c1ccc(C(O)CCCN2CCC(C(O)(c3ccccc3)c3ccccc3)CC2)cc1 (centres undefined)	13.3 µM (active)	inactive	21.3 µM (active)	21300 nM (active)	18.8 µM (active)	13.3 µM (active)	inactive	inactive	7.56 µM (active)	inactive	inactive	–	–	–	–	–	22 µM (active)	–	–
C#CC1(O)CC[C@H]2[C@@H]3CCC4=CCCC[C@@H]4[C@H]3CC[C@@]21C (some centres undefined)	49 µM (active) and 23.7 µM (active)	21.3 µM (active)	13.4 µM (active)	49 µM (active) and 10.7 µM (active)	61.1 µM (active) and 26.6 µM (active)	43.3 µM (active) and 23.7 µM (active)	43.6 µM (active) and 15.1 µM (active)	–	24.5 µM (active) and 21.3 µM (active)	54.5 µM (active) and 26.6 µM (active)	48.6 µM (active) and 23.7 µM (active)	inactive	–	–	–	–	–	–	–
COc1c(C)c2c(c(O)c1C/C=C(\C)CCC(=O)OCCN1CCOCC1)C(=O)OC2	inactive	–	inactive	inactive	–	0.237 µM (active)	inactive	inactive	–	inactive	inactive	inactive	–	–	–	–	–	–	–
O=C(c1ccc(O)c(O)c1)c1ccc(O)cc1O	inactive	inactive	inactive	inactive	inactive	21.6 µM (active)	inactive	inactive	inactive	inactive	inactive	–	–	–	–	–	–	–	–
